Source: the supplement of paper PMC10127200
Where a name gives a salt, the structure may show the parent alone.

Experiments:
Experiment in all cases: Euclidean distance of Cell Painting phenotypic profile (signed KS, 77 features) to DMSO centroid (dimensionless distance); 5 or 10 uM (library dependent); higher = stronger phenotypic change vs DMSO (phenoactivity)
Details in all cases: 48 h
[1] = system: 786-O
Procedure, shortened: (§1)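 Phenoactivity is defined as the Euclidean distance from a compound profile to the median vehicle profile. Each profile comprised 77 Harmony features, scored as signed Kolmogorov-Smirnov statistics versus same-plate vehicle wells, then plate-position corrected, correlation-weighted and replicate-averaged at the top dose. Five cancer lines and one healthy fibroblast line were exposed to library compounds for 48 h at 10 or 5 uM (0.1% DMSO final).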

[2] = system: A549
Procedure, shortened: as §1

[3] = system: DU145
Procedure, shortened: as §1

[4] = system: FB
Procedure, shortened: as §1

[5] = system: HEPG2
Procedure, shortened: as §1

[6] = system: OVCAR4
Procedure, shortened: as §1

Row | SMILES | Euclidean distance [1] | Euclidean distance [2] | Euclidean distance [3] | Euclidean distance [4] | Euclidean distance [5] | Euclidean distance [6]
1 | O=[N+]([O-])c1ccc(O)c2ncccc12 [Nitroxoline] | 2.71 | 2.74 | 1.76 | 1.94 | 1.71 | 2.24
2 | Cc1nccn1CC1CCc2c(c3ccccc3n2C)C1=O (stereo not drawn) [Ondansetron HCl] | 1.31 | 1.62 | 1.01 | 1.16 | 0.865 | 0.943
3 | CC(=O)Nc1nc(C)c(-c2ccc(Cl)c(S(=O)(=O)NCCO)c2)s1 | 0.94 | 1.48 | 1.62 | 2.98 | 0.945 | 1.12
4 | C[C@H]1c2cccc(O)c2C(=O)C2=C(O)[C@]3(O)C(=O)C(C(N)=O)=C(O)[C@@H](N(C)C)[C@@H]3[C@@H](O)[C@@H]21 [Doxycycline monohydrate] | 0.783 | 0.495 | 1.01 | 0.929 | 0.637 | 0.672
5 | CC(CN(C)C)CN1c2ccccc2Sc2ccccc21 (stereo not drawn) [Alimemazine Tartrate] | 1.33 | 1.55 | 1.73 | 2.43 | 2.13 | 1.33
6 | CN1C[C@@H]2C[C@H]1CN2c1cc2c(cc1F)c(=O)c(C(=O)O)cn2C1CC1 [Danofloxacin Mesylate] | 1.72 | 1.87 | 1.14 | 0.963 | 1.05 | 0.974
7 | NCCS [2-Aminoethanethiol] | 1.12 | 0.781 | 1.46 | 0.594 | 0.508 | 1.1
8 | O=C(O)c1ccccc1C(=O)Nc1ccc(S(=O)(=O)Nc2nccs2)cc1 [Phthalylsulfathiazole] | 1.08 | 1.02 | 0.914 | 1.11 | 0.685 | 0.869
9 | C[N+]1(C)[C@@H]2C[C@@H](OC(=O)C(O)(c3cccs3)c3cccs3)C[C@H]1[C@@H]1O[C@@H]12 [Tiotropium Bromide hydrate] | 1.26 | 0.676 | 0.73 | 1.02 | 0.978 | 0.837
10 | COc1cc2c(cc1Cc1cccc(Cl)c1F)c(=O)c(C(=O)O)cn2[C@H](CO)C(C)C [Elvitegravir (GS-9137. JTK-303)] | 1.44 | 2.36 | 1.33 | 0.872 | 0.582 | 1.76
11 | CCc1cccc2c3c([nH]c12)C(CC)(CC(=O)O)OCC3 (stereo not drawn) [Etodolac] | 0.711 | 0.964 | 1.01 | 1.18 | 0.56 | 1.35
12 | CN(C)C(=O)C(CCN1CCC(O)(c2ccc(Cl)cc2)CC1)(c1ccccc1)c1ccccc1 [Loperamide HCl] | 1.64 | 2.14 | 1.81 | 1.85 | 2.35 | 1.42
13 | COc1c(C)c2c(c(O)c1C/C=C(\C)CCC(=O)O)C(=O)OC2 [Mycophenolic acid] | 2.65 | 3.38 | 1.88 | 3.04 | 2.74 | 3.28
